EWS-Fli block – EWS/Fli-driven NR0B1 reporter inhibitors, primary screen, A673 cells, NR0B1 luciferase, luminescence, MLPCN library; inhibition, % at 12.6 µM; 0.67% of 350,000 active; viability-normalised; AID 651661, 2012;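 active = mean inhibition of at least 50% after viability correction, with every replicate also passing that limit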;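 also: firefly luciferase signal divided by Alamar Blue viability fluorescence both relative to DMSO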
LMP1 NFkB inh – EBV LMP1-driven NF-kappaB luciferase reporter inhibitors, primary screen, cell-based, luminescence, single point. LMP1-induced NF-kappaB luciferase reporter cells. 0.69% of 350,000 active. inhibition, % at 12.5 µM; in the data active = inhibition above about 41%;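 also: 0% = neutral control wells and 100% = reference inhibitor control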
LGR2 inh – inhibitors of bursicon-induced LGR2 CRE-luciferase signal, primary screen, cell-based, HEK293, CRE-luciferase reporter, bursicon stimulation. bursicon-stimulated, 4 h. AID 720647, 2013. inhibition, % at 9.99 µM. Drosophila bursicon receptor LGR2 (rickets). 0.35% of 380,000 active;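 active = drop in luminescence signal, shown as inhibition above about 50% in the replicate tests, limit read from the data, passing the limit was not always enough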;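 also: agonist challenge used bursicon conditioned medium at about half maximal strength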
PAX8 inh HTS – inhibitors of PAX8-driven TPO luciferase reporter, primary screen, RMG-I cells, single concentration; SteadyGlo, 24 h; inhibition, % at 12.6 µM; 1.2% of 360,000 active; AID 652154, 2013;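 active = mean replicate inhibition at least 60% with every replicate also reaching 60%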;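 also: luciferase light reporting Pax8 driven TPO promoter activity; plate controls were median of neutral control wells for no effect and mitoxantrone controls for full effect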
TWEAK-Fn14 inh – inhibitors of TWEAK-Fn14 signaling, primary screen, luciferase reporter cells, uHTS. TWEAK-stimulated Fn14 reporter cells, luciferase luminescence, 8 h. 2% of 360,000 active. AID 1159606, 2016. inhibition, % at 10 µM; in the data active = inhibition above about 50%
TROY signal inh – inhibitors of TROY-driven NF-kB signaling, primary screen, Q293 LMP1-TROYcd cells, NF-kB luciferase, uHTS; Q293 LMP1-TROYcd NF-kB luciferase reporter, 4 h; inhibition, % at 10 µM; 0.98% of 360,000 active;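 active = compounds whose plate-normalised and pattern-corrected inhibition of the luciferase reporter signal at the single screening dose is 50% or more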
Active calls of the source: *; nt = no result shown. Shown are actives, neighbours in structure and some others; about 3.2% of the full set was active somewhere.

SMILES	EWS-Fli block	LMP1 NFkB inh	LGR2 inh	PAX8 inh HTS	TWEAK-Fn14 inh	TROY signal inh
COc1cccc2cc(S(=O)(=O)c3ccccc3)c(=Nc3ccc4c(c3)OCCO4)oc12	nt	8	0	-11	78*	17
CC(=O)Nc1ccc(SCC(=O)c2cc(C)n(-c3ccccc3)c2C)cc1	nt	13	9	-101	73*	44
C[C@@H]1CCCCO[C@@H](CN(C)C(=O)Nc2ccc(C(F)(F)F)cc2)[C@H](C)CN([C@H](C)CO)C(=O)c2cc(NC(=O)Nc3ccccc3)ccc2O1	-11	nt	-28	63*	nt	nt
COc1ccc(/C=N/NC(=O)CCn2cnc(-c3ccccc3)c2-c2ccccc2)cc1	51*	18	-10	18	33	28
CCOc1ccccc1-n1c(SCC(=O)Nc2ccccc2C(=O)O)nc2ccccc2c1=O	13	21	40	-81	92*	78*
C[C@@H]1CN([C@@H](C)CO)S(=O)(=O)c2ccc(C3=CCCC3)cc2O[C@H]1CN(C)S(=O)(=O)c1ccc(F)cc1	3	nt	29	nt	nt	nt
N#CC(C#N)=Cc1cc2ccccc2nc1N1CCOCC1	-6	0	17	-12	35	28
CCOC(=O)c1c(NC(=O)CN2C(=O)NC3(CCCCC3C)C2=O)sc(C)c1C (stereo not drawn)	nt	8	-39	16	-28	-3
CN(C)C(=O)[C@H]1[C@H](CO)[C@H]2Cn3c(ccc(-c4cccc(F)c4)c3=O)[C@H]2N1C(=O)c1ccccn1	1	nt	2	11	nt	nt
C[C@H]1CN([C@@H](C)CO)C(=O)c2cc(NS(=O)(=O)c3cn(C)cn3)ccc2O[C@H]1CN(C)S(=O)(=O)c1cccs1	5	nt	10	nt	nt	nt
COC(=O)C[C@H]1CC[C@H]2[C@H](COc3ccc(NC(=O)c4cc(C)on4)cc3C(=O)N2C)O1	1	nt	-15	-16	nt	nt
COc1cccc(NC(=O)N(C)C[C@H]2Oc3cc(C#Cc4ccncc4)ccc3S(=O)(=O)N([C@H](C)CO)C[C@H]2C)c1	6	-11	-8	66*	31	10
OC[C@@H](O)[C@@H](O)[C@H](O)[C@H](O)CO	-3	47*	nt	-9	-6	-2
COc1cccc(/C=N/NC(=O)c2nnn(-c3nonc3N)c2C(C)C)c1OCc1ccc(F)cc1	nt	14	nt	nt	63*	62*
CC1=C(C(=O)OCc2ccc3c(c2)OCO3)C(c2ccc(Cl)cc2)NC(=O)N1 (stereo not drawn)	36	81*	39	nt	94*	70*
COc1cc(C2C3=C(Nc4ncnn42)c2ccccc2CC3)cc(OC)c1OC (stereo not drawn)	nt	-1	nt	95*	-27	26
Cc1cc(N=Nc2ccc(C)c(N=Nc3cc(C)c(N)cc3N)c2)c(N)cc1N	-28	-10	38	25	69*	49
C/C=C/c1cnc2c(c1)C(=O)N([C@H](C)CO)C[C@H](C)[C@H](CN(C)S(=O)(=O)c1ccccc1)O2	3	nt	-7	nt	nt	nt
C[C@@H]1CN([C@@H](C)CO)C(=O)c2cc(NC(=O)Nc3ccccc3)ccc2O[C@H]1CN(C)C(=O)Nc1ccccc1	4	nt	7	-10	nt	nt
COc1ccc(C(=O)c2ccc(N3CCN(C(=O)c4ccc(F)cc4)CC3)c(F)c2)cc1Br	nt	10	nt	nt	61*	44
Cc1cc([N+](=O)[O-])nn1CC(=O)NC(C)c1ccccc1 (stereo not drawn)	-6	6	4	13	110*	-3
O=C1CCC(C(=O)OCC(=O)c2ccccc2)N1 (stereo not drawn)	-4	7	23	-11	4	10
COc1ccc(S(=O)(=O)N2CCOc3ccccc32)cc1	56*	2	4	-2	6	0
O=C(C[C@H]1C[C@@H]2c3cc(NS(=O)(=O)c4ccccc4)ccc3O[C@@H]2[C@H](CO)O1)N1CCCCC1	-4	nt	2	-15	nt	nt
O=C(/C=C\Nc1cccc(F)c1)c1ccc2c(c1)OCO2	nt	18	nt	-28	81*	3
SMILES	EWS-Fli block	LMP1 NFkB inh	LGR2 inh	PAX8 inh HTS	TWEAK-Fn14 inh	TROY signal inh
O=C(c1cccc(F)c1)N1CC(=O)N2[C@H](C1)[C@H](c1ccc(/C=C/c3ccccc3)cc1)[C@@H]2CO	17	nt	7	63*	nt	nt
CC(=O)Nc1cccc(-c2csc(N)n2)c1	3	4	13	-10	-4	15
COc1ccc(C#Cc2ccc3c(c2)O[C@H](CN(C)C(=O)CN2CCOCC2)[C@H](C)CN([C@@H](C)CO)S3(=O)=O)cc1	-3	nt	-8	-5	nt	nt
Cc1ccc(NC(=O)Cc2cc(C(=O)O)c3ccccc3n2)c(C)c1	13	9	19	70*	52*	43
O=C(OCc1nc2scc(-c3ccccc3)c2c(=O)[nH]1)c1cc([N+](=O)[O-])ccc1Cl	-3	-20	11	-10	63*	33
COc1cccc(CNc2ncnc3cc(OC)c(OC)cc23)c1	nt	6	2	nt	5	9
O=C(Nc1cccc(NC(=O)c2cccnc2)c1)c1ccccc1	nt	10	6	-3	-17	-1
Cc1nc(NC(=O)c2cc3ccccc3o2)sc1C	-46	-14	-16	20	57*	22
O=C(Cc1ccccc1)N1CC(=O)N2[C@H](C1)[C@@H](c1ccc(Br)cc1)[C@@H]2CO	-9	nt	-6	nt	nt	nt
COc1ccc2[nH]c3nc(SC(C)C)nnc3c2c1	nt	13	nt	nt	92*	54*
C=CCCC(=O)N1C[C@H]2CON(C)[C@H]2C[C@H]1c1ccccc1Br	-7	-4	-3	-11	3	-1
O=C(O)c1cc(/C=C/c2ccc(N3CCOCC3)cc2)nc2ccccc12	-5	59*	69*	-9	40	9
C[C@@H]1CN([C@@H](C)CO)C(=O)c2cccc(NS(=O)(=O)c3ccc(F)cc3)c2O[C@H]1CN(C)C(=O)Nc1ccccc1	-2	nt	nt	nt	nt	nt
Clc1ccccc1OCc1nc(-c2ccccn2)no1	nt	-6	nt	-111	33	7
C[C@@H]1CN([C@H](C)CO)C(=O)c2cccc(NC(=O)C3CCCCC3)c2O[C@H]1CN(C)C(=O)Nc1ccc(C(F)(F)F)cc1	-10	nt	0	4	nt	nt
Cc1ccc(C(=O)Cn2cnc3ccccc3c2=O)cc1	nt	-25	nt	nt	-34	54*
CC(=O)c1ccc(N=Nc2c(C)[nH][nH]c2=O)cc1	-47	3	nt	-55	-23	-24

Bioassay records (PubChem BioAssay)
